# USP30 inh: human USP30 deubiquitinase inhibition | Q70CQ3 | hit rate 5.3% among 47,000 | purified USP30, Ub-rhodamine cleavage fluorescence | inhibition, % at 25 µM
# USP28 block: human USP28 deubiquitinase inhibition; inhibition, % at 25 µM; hit rate 3% among 47,000; purified USP28, Ub-rhodamine cleavage fluorescence, 30 min; Q96RU2; AID 1645857
# USP17 block: inhibitors of human USP17 deubiquitinase. A8MUK1. purified USP17, Ub-rhodamine cleavage fluorescence, 3 h. inhibition, % at 50 µM. hit rate 6.5% among 47,000. AID 1645855
# An asterisk follows results filed as active; i = inactive; . = no result shown. Rows were chosen to be rich in hits. Some 11% of all compounds tested hit in one or more screens of this group. Cut-off read from the data, not from the text of the source: active = inhibition above about 30%; inactive = the rest.
SMILES,USP30 inh,USP28 block,USP17 block
Cc1cccc2[nH]c3c(N4CCN(CCO)CC4)ncnc3c12,20,15,7
Cc1nc(-c2ccccc2)sc1C(=O)Nc1ccc2c(c1)OCCO2,17,50*,11
CCCn1cc(-c2nc(-c3ccccn3)no2)c(=O)c2cc(F)ccc21,1,0,18
O=C(NC1CC1)c1ccc2c(=O)n3c(nc2c1)CCCC3,.,.,0
COc1ccc2c(c1)CC(C(=O)Nc1ccc(F)cc1F)CO2 (stereo not drawn),7,3,7
CCc1ccc(Nc2cc(C(=O)NCCCOC(C)C)c3ccccc3n2)cc1,-34,5,69*
O=C(COc1ccc(F)cc1F)N1CCCC(c2[nH]nc3nccnc23)C1 (stereo not drawn),-12,-5,-7
O=C(OC1CSc2nc3ccccc3n2C1)c1ccc([N+](=O)[O-])o1 (stereo not drawn),-62,-2,96*
Cc1nc2ccccc2nc1SCC(=O)Nc1ccc2c(c1)OCO2,66*,6,47*
Cc1nn(C)c(NC(=O)Nc2ccccc2F)c1C1=CCCCC1,34*,5,24
O=S(=O)(NCCc1c[nH]c2ccc(O)cc12)c1ccc(F)cc1,-47,0,-12
CC(C(=O)NCc1ccc2c(c1)OCO2)n1nc(-c2ccccc2)c2cc(Cl)ccc21 (stereo not drawn),25,16,35*
CC(NC(=O)C1CCCN(c2cnc3nccnc3c2)C1)c1ccccc1 (stereo not drawn),i,-136,-141
Cc1cnc(C2CN(C(=O)c3cccc4c3OCCO4)CCO2)[nH]1 (stereo not drawn),-1,-6,-7
COc1ccc(-c2ncc(NC(=O)C3CC3)cn2)cc1,12,-2,0
O=C(Nc1ccccc1)N1CCCN(Cc2c(F)cccc2Cl)CC1,29,10,6
Cc1ccc(OCC(=O)OCc2cc(=O)n3cc(C)sc3n2)cc1,-4,-6,-5
CCCC(=O)NC1(c2nc(-c3cccnc3)no2)CCCCC1,20,18,14
CCNc1oc(-c2ccc(S(=O)(=O)N3CCCCC3)cc2)nc1C#N,3,7,63*
CCOc1ccc(S(=O)(=O)NCc2ccccc2Cl)c2ccccc12,45*,20,32*
C=C(NC(=O)C(=C)NC(=O)c1ccc2c(n1)-c1coc(n1)C(=C)NC(=O)C(=C)NC(=O)c1nc(oc1C)C(=C)NC(=O)C(C(C)(C)O)NC(=O)C(=C)NC(=O)c1nc(oc1C)/C(=C/C)NC(=O)C(C(C)O)NC(=O)c1csc-2n1)C(N)=O (stereo not drawn),-78,0,36*
CCN(C(=O)c1cccc(-n2nc(C)cc2C)c1)[C@H]1C[C@@H](c2ccccc2)OC2(CCNCC2)C1,34*,12,-9
Cn1cc(CCCC(=O)NCc2cccc(Cl)c2)c2ccccc21,-12,-4,-26
Cc1nnc(NCc2cccnc2)c2c1nnn2Cc1ccccc1Cl,60*,18,-2
CCn1c(=O)c(N2CCC(C(=O)NCCCN3CCCCC3C)CC2)nc2cccnc21 (stereo not drawn),7,5,4
SMILES,USP30 inh,USP28 block,USP17 block
CC(=O)Nc1ccc(C(=O)Nc2cc(-c3ccccn3)no2)cc1,1,-4,2
O=c1ccc(S(=O)(=O)N2CCCCC2)cn1Cc1ccccc1F,23,19,25
CNc1cccc(C2CN(C(=O)Cc3c(C)nn(C)c3C)CCO2)n1 (stereo not drawn),9,-8,-4
CC(C)NC(=O)c1[nH]nc2c1COc1ccccc1-2,2,17,-7
CCn1cc(S(=O)(=O)NCc2ccccc2F)c2cccnc21,-39,12,13
CC1OC2CC(O)C1(O)C1=C2C(=O)c2c(O)c3c(c(O)c2C1=O)[C@H](C)O[C@H]1CC(=O)O[C@@H]31 (stereo partly drawn),-81,11,56*
COc1ccc(/C=C/C(=O)Nc2c3c(nc4c2CCC4)CCCC3)cc1,61*,7,38*
Cc1ccc(-n2nc(C)c(/C=C(\C#N)c3nc4ccccc4[nH]3)c2C)cc1C,-280,-57,-72
Cc1cccc(NC(=O)CCc2nc(-c3cccnc3)no2)c1,-13,-18,-8
CCCCOc1ccc(C(=O)NC2(c3nc(-c4cccnc4)no3)CCCCC2)cc1,32*,10,17
COc1ccccc1Cc1nnc(C2(c3cccc(F)c3)CCOCC2)o1,26,21,8
O=C1CCCN1CC(=O)N1CCC[C@@]2(C[C@@H](Oc3ccc(Cl)cc3)CO2)C1,15,8,3
N#Cc1cccc(NC(=O)c2ccc3ncsc3c2)c1,5,19,1
Cc1nnc(-c2ccc3ccn(CC(=O)NC4CCCC4)c3c2)o1,2,-8,-11
COc1cccc(CC(=O)N[C@@H](C)c2nc3cc(-c4ccccc4F)ncn3n2)c1,26,9,24
COc1ccccc1Cc1nc(-c2cn(Cc3ccccc3)nn2)no1,23,12,14
CCOc1ccc(C(=O)N2CCC(c3nc4c(nnn4Cc4ccccc4Cl)c(=O)[nH]3)CC2)cc1,3,0,8
O=C(C[n+]1cc(-c2ccc(F)cc2)n2c1CCC2)c1cccs1,8,1,0
COc1ccc(CCN2C[C@@]34CN(C(=O)c5cccnc5)C[C@@H](C[C@@H]3S2(=O)=O)O4)cc1,4,-8,0
CCOC(=O)CNC(=O)N1CCCCCC1c1cccs1 (stereo not drawn),4,-11,-9
Cn1c(=O)n(CC(=O)NCc2cccc(F)c2)c2cccnc21,.,.,-1
c1ccc(CSc2ccc3nnc(-c4ccncc4)n3n2)nc1,-3,8,-23
CCOc1ccc(NC(=O)c2nc3c(=O)[nH]c4cc(C)ccc4n3n2)cc1,-134,-41,54*
Cc1cccc(-c2ncccc2CNC(=O)C2CCCC2)c1,15,2,8
CN(c1ccccc1)S(=O)(=O)c1cccc(C(=O)N2CCCCCC2)c1,.,.,2
SMILES,USP30 inh,USP28 block,USP17 block
COc1ccc(NC(=O)[C@@H]2CCCN2C2=NS(=O)(=O)c3ccccc32)cn1,i,-165,-126
O=C(Cn1cnc(S(=O)(=O)N2CCCCC2)c1)NCc1ccc(F)cc1,-10,-3,7
O=C(NCc1ccc(-c2nc3cnccc3o2)cc1)c1cc2ccccc2o1,-14,0,81*
Cc1cccc(-n2nc(C)c3c2NC(=O)CC3C(=O)c2cc3ccccc3o2)c1 (stereo not drawn),3,-15,70*
COc1ccc(NC(=O)Cc2nc(-c3cccc(Cl)c3)no2)cc1,-29,-21,-24
CC(=O)C1C(=O)C=C(c2ccccc2)CC1c1ccccc1 (stereo not drawn),3,5,32*
O=C(CCC(=O)N(CC(=O)NC1CCCC1)Cc1ccccc1)Nc1ccccn1,27,11,-12
COc1ccc(-c2nnn(CC(=O)Nc3ccccc3)n2)cc1,46*,39*,49*
O=C(CSc1ccc2nnc(-c3cccc(F)c3)n2n1)c1ccccc1,-22,-11,30*
Cn1cc(C2CCCCCN2C(=O)c2c(F)cccc2F)cn1 (stereo not drawn),-25,4,-1
Cc1cc(-c2nnc(C3CC3)o2)c(C)n1CC(=O)Nc1ccccc1,.,.,2
Cc1ccccc1C(=O)N1CCCC(c2nc(-c3ccccn3)ncc2-c2ccncc2)C1 (stereo not drawn),15,4,-18
Cc1nc2sc3c(N(Cc4ccccc4)Cc4ccccc4)ncnc3c2c2c1COC(C)(C)C2,-33,-9,-26
COc1ccc(CC(=O)N2CCCC(c3[nH]nc4nccnc34)C2)cc1 (stereo not drawn),17,9,9
